Test results: PubChem BioAssay (NCI)
This is part of a sample that, as a whole, favours compounds with a hit. Of some 83,000 tested, about 20% had one in any assay.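 The endpoint reported here, percent growth, reads 100 for growth as untreated, 0 for no net growth and -100 for all cells dead.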 Calls of active or inactive are those of the source. The calls were made as follows: active = growth percent below 10; inactive = the rest.

Tests used:
Experiment in all cases: NCI-60 one-dose screen, 48 h (100 = growth as untreated, 0 = no growth, -100 = all killed)
[1] = tested on: SK-MEL-2 melanoma; settings: 10 µM unless noted
[2] = tested on: EKVX NSCLC; settings: 10 µM unless noted
[3] = tested on: SN12C renal; settings: 10 µM unless noted
[4] = tested on: UO-31 renal; settings: 10 µM unless noted
[5] = tested on: CAKI-1 renal; settings: 10 µM unless noted
[6] = tested on: A498 renal; settings: 10 µM unless noted
[7] = tested on: CCRF-CEM leukemia; settings: 10 µM unless noted
[8] = tested on: MOLT-4 leukemia; settings: 10 µM unless noted
[9] = tested on: SR leukemia; settings: 10 µM unless noted
[10] = tested on: OVCAR-8 ovarian; settings: 10 µM unless noted
[11] = tested on: OVCAR-5 ovarian; settings: 10 µM unless noted
[12] = tested on: OVCAR-4 ovarian; settings: 10 µM
[13] = tested on: SK-OV-3 ovarian; settings: 10 µM unless noted
[14] = tested on: IGROV1 ovarian; settings: 10 µM unless noted
[15] = tested on: OVCAR-3 ovarian; settings: 10 µM unless noted
[16] = tested on: HS 578T breast; settings: 10 µM unless noted
[17] = tested on: NCI/ADR-RES ovarian; settings: 10 µM unless noted
[18] = tested on: ACHN renal; settings: 10 µM unless noted
[19] = tested on: RPMI-8226 leukemia; settings: 10 µM unless noted
[20] = tested on: TK-10 renal; settings: 10 µM unless noted

Measured: growth

CCOC(=O)C(=Cc1ccccc1[N+](=O)[O-])C(=O)OCC
inactive: [1] 12% | [2] 68.6% | [3] 24.5% | [4] 41.5% | [5] 24.1% | [6] 122% | [8] 11.1% | [10] 12.2% | [12] 24.7% | [13] 62.4% | [14] 37.8% | [16] 47.2%
active: [7] 2.19% | [9] -10% | [11] -31.5% | [15] -20.7% | [17] -29.4%

CC1Cc2c(Cl)ncnc2N(C)c2ccc(O)cc21 (stereo not given)
inactive: [1] 27% | [2] 51.3% | [3] 82.6% | [4] 22.5% | [18] 84.9% | [6] 94.1% | [7] 82.5% | [8] 67.6% | [9] 90.3% | [19] 68.5% | [10] 29.7% | [11] 102% | [12] 27% | [13] 31.7% | [14] 103% | [15] 50.8% | [16] 28.8% | [17] 17.3%

O=C(Oc1ccc(Cl)cc1[N+](=O)[O-])Oc1ccc(Cl)cc1[N+](=O)[O-]
inactive: [1] 103% | [2] 108% | [3] 107% | [4] 88.8% | [18] 108% | [5] 104% | [6] 154% | [7] 102% | [8] 97.8% | [9] 82.1% | [19] 100% | [10] 108% | [11] 108% | [12] 119% | [13] 120% | [15] 119% | [16] 104% | [17] 119%

CCOC(=O)c1ccc2nc(-c3c(C)nn(-c4ccccc4)c3N3CCOCC3)[nH]c2c1
inactive: [1] 110% | [2] 87.5% | [3] 90.9% | [4] 69.1% | [18] 86.2% | [5] 78.6% | [6] 70.4% | [7] 88.8% | [8] 84.4% | [9] 74% | [19] 84.4% | [10] 93.4% | [11] 103% | [12] 87.1% | [13] 95.3% | [14] 81.4% | [15] 93.5% | [17] 95.9%

O=C(O)c1cccc(CN2CCN(c3cc4c(cc3F)c(=O)c(C(=O)O)cn4C3CC3)CC2)c1O
inactive: [1] 101% | [2] 100% | [3] 102% | [4] 81.6% | [18] 103% | [5] 88.7% | [6] 106% | [7] 101% | [8] 105% | [9] 87.5% | [19] 103% | [10] 96.7% | [11] 102% | [12] 114% | [13] 101% | [14] 101% | [15] 106% | [16] 103% | [17] 101%

O=C(O)c1cn(C2CC2)c2cc(N3CCN(Cc4cc(Cl)ccc4O)CC3)c(F)cc2c1=O
inactive: [1] 88% | [2] 65.1% | [3] 65.3% | [4] 40.7% | [18] 44.3% | [5] 46.7% | [6] 94% | [7] 45.9% | [8] 74.1% | [19] 41.8% | [10] 58.2% | [11] 89.4% | [12] 72.3% | [13] 71% | [14] 44.8% | [15] 81.2% | [16] 74.1% | [17] 72.7%
active: [9] 0.849%

CC(=O)Nc1ccc2nc3ccc(NC(C)=O)cc3[n+](-c3ccccc3)c2c1
inactive: [1] 106% | [2] 118% | [3] 104% | [4] 93.3% | [18] 98.9% | [5] 122% | [6] 158% | [7] 73.1% | [8] 38.9% | [9] 83.7% | [19] 62.1% | [10] 93.5% | [11] 113% | [12] 86% | [14] 92.8% | [15] 49.2% | [16] 263% | [17] 107%

O=C(NCCCNC(=O)OCc1ccc2cccc(O)c2n1)OCc1ccc2cccc(O)c2n1
inactive: [1] 71.3% | [2] 79.9% | [3] 40.4% | [4] 26.9% | [18] 19.8% | [5] 21% | [6] 60.9% | [8] 21.7% | [9] 12.1% | [19] 18.4% | [10] 23% | [11] 59.9% | [12] 39.2% | [13] 76.6% | [14] 24.1% | [15] 14.8% | [16] 57.2% | [17] 41.5%

COc1cc(-c2nc(SCCC(C)C)nc(Nc3ccc(S(N)(=O)=O)cc3)c2C#N)cc(OC)c1OC
active: [8] 1.98% | [9] -18.5% | [19] -0.242%
inactive: [1] 51.4% | [2] 45.1% | [3] 26.4% | [4] 14.7% | [18] 29.5% | [5] 17.1% | [6] 43.5% | [7] 14.1% | [10] 29.9% | [11] 53.9% | [12] 19.8% | [13] 76.5% | [14] 40.5% | [15] 32.5% | [16] 40.5% | [17] 37.6%

CCOC(=O)c1c[nH]c2cc(OCC3CC3)c(OCC3CC3)cc2c1=O
inactive: [1] 119% | [2] 116% | [3] 108% | [4] 86.5% | [18] 105% | [5] 104% | [6] 94.1% | [7] 91.3% | [8] 109% | [9] 104% | [19] 103% | [10] 99.5% | [11] 102% | [12] 118% | [13] 110% | [15] 109% | [16] 103% | [17] 111%

COc1ccc(C2=C(c3cn(C)c4ccccc34)C(=O)OC2)cc1OC
inactive: [1] 33.6% | [2] 53% | [3] 36.9% | [4] 25% | [18] 34% | [5] 25.6% | [7] 31.2% | [9] 29.1% | [19] 40% | [10] 47.8% | [11] 64.9% | [12] 39.8% | [14] 43.4% | [16] 22.5% | [17] 22.7%
active: [6] -10.9% | [15] -8.6%

CCOC(=O)C(C(C)=O)c1nc2sc3cc(Cl)c(Cl)cc3n2c(=O)c1C#N (stereo not given)
inactive: [1] 108% | [2] 86% | [3] 98.8% | [4] 58.4% | [20] 145% | [5] 96.2% | [6] 142% | [8] 89.6% | [9] 105% | [19] 98.6% | [10] 92.8% | [11] 122% | [12] 94.5% | [13] 83.2% | [16] 114% | [17] 106%

Cc1cc(C)c(S(=O)(=O)/N=c2/n(-c3ccccc3)nc3n2CCN3C2=NCCN2)c(C)c1
inactive: [1] 104% | [2] 83% | [3] 79.8% | [4] 61.2% | [18] 90% | [5] 74.4% | [6] 61.8% | [7] 83.7% | [8] 66.2% | [9] 39.9% | [19] 76% | [10] 86.7% | [11] 86.5% | [13] 83.2% | [14] 65.5% | [15] 88.7% | [16] 79.3% | [17] 89.1%

O=S(=O)(NCCCNc1nccc(-c2c(-c3cccc(F)c3)nc3occn23)n1)c1cccc2ccccc12
inactive: [1] 47.3% | [2] 47.3% | [3] 43.3% | [4] 17.6% | [18] 29.5% | [5] 20.5% | [6] 28.9% | [7] 25.9% | [9] 50.7% | [19] 28.2% | [10] 42.1% | [11] 66.7% | [12] 34.6% | [13] 55.6% | [14] 14.4% | [15] 56.3% | [16] 23.4% | [17] 48.2%

O=C(NCCCNC(=O)OCc1ccc2c(Br)cc(Br)c(O)c2n1)OCc1ccc2c(Br)cc(Br)c(O)c2n1
inactive: [13] 20.2%
active: [1] -6.76% | [2] -5.94% | [3] -77.4% | [20] -89% | [18] -100% | [5] -92% | [6] -2.82% | [7] 4.23% | [8] 0.977% | [9] 5.95% | [19] -27.3% | [10] -14.6% | [11] -63% | [12] -77.6% | [14] -87.7% | [15] -69.3% | [16] -19.1% | [17] -29%
